# PubChem BioAssay AID1863 (Southern Research Specialized Biocontainment Screening …, 2009)
# The campaign covered roughly 300,000 compounds. About 480 (0.16%) were called active. A selection follows. Entries with a potency or affinity are not part of this list. A number with no mark means an inactive call.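 How the source made its calls: active means inhibition over 29.93%, a cutoff 3 SD above the screen mean, later confirmed by dose response; inconclusive means inhibition over 29.93% but no dose response follow-up; inactive means inhibition at most 29.93% or unconfirmed.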
# Assay: PhoP-dependent GFP reporter repression – Salmonella Typhimurium, primary screen (AID 1863);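 further: 0% = low Mg2+ inducing control and 100% = high Mg2+ repressing control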
# Conditions: S. Typhimurium PhoP-regulated promoter GFP reporter, 4 h; at 50 µM; stronger effect = higher value
row,SMILES,inhibition [%]
1,CCc1nccn1CCC(=O)N1CCCC(N2CCN(c3cccc(Cl)c3)CC2)C1 (configuration not stated),-2.69
2,CN1CCCN(C(=O)c2cccc3ccccc23)CC1,-0.73
3,O=C1CC(C(=O)N2CCN(c3ccc(F)cc3)CC2)CN1CCc1ccccc1 (configuration not stated),5.66
4,CCCN(CC(=O)Nc1ccccc1C)C(=O)COc1ccc2c(c1)CCC2,-2.3
5,CN1CCCN(C(=O)c2c(F)cccc2Cl)CC1,-6.36
6,CCCS(=O)(=O)N1CCN(C(=O)COc2ccccc2)CC1,1.1
7,O=C(C[n+]1cc(-c2ccccc2)n2c1CCC2)N1c2ccccc2Sc2ccccc21,9.1
8,O=C(C[n+]1cc(-c2ccccc2)n2c1CCC2)Nc1nc(-c2ccccc2)cs1,2.36
9,O=C(C[n+]1cc(-c2ccc(Cl)cc2)n2c1CCC2)N1c2ccccc2Sc2ccccc21,17.8
10,O=C(C[n+]1cc(-c2ccc(F)cc2)n2c1CCC2)Nc1nc(-c2ccccc2)cs1,14.9
11,Cn1c(NC(=O)C[n+]2cc(-c3ccc(Cl)cc3)n3c2CCC3)cc(=O)n(C)c1=O,4.64
12,Cn1c(NC(=O)C[n+]2cc(-c3ccc(F)cc3)n3c2CCC3)cc(=O)n(C)c1=O,4.11
13,CC1CCc2c(nc3ncnn3c2N2CC(C)OC(C)C2)C1 (configuration not stated),-10.6
14,Cc1ccc(S(=O)(=O)CCC(=O)Oc2ccc(-c3nnco3)cc2)cc1,-2.63
15,COc1cccc(CN2CCN(Cc3cc(OC)c(OC)cc3OC)CC2)c1,-6.37
16,O=C(N/N=C/c1ccccc1F)c1cccc2ccccc12,-1.58
17,COc1ccc(C(=O)N/N=C/c2c[nH]c3ccccc23)cc1,4.37
18,O=C(N/N=C/c1ccccc1O)c1cccc2ccccc12,7.21
19,COc1ccc2cc(C(=O)N/N=C/c3sc4ccccc4c3O)ccc2c1,9.41
20,CCC(=O)N1CCc2cc(Br)cc(S(=O)(=O)CCC(=O)NCCOC)c21,1.63
21,COC(=O)[C@@H](NC(=O)Nc1ccc(OC(F)(F)F)cc1)C(C)C,-9.58
22,O=C1CC(c2ccccc2Cl)Cc2c1cnn2-c1nc2ccccc2s1 (configuration not stated),-5.22
23,Cc1nn(C)c(C)c1CN(C)C(=O)CCCC(=O)O,-3.44
24,CCOc1ccccc1-c1ccc(C(=O)NCc2ccccc2)o1,-2.75
25,Cc1c(Cl)cccc1NC(=O)CNC(=O)c1ccc(F)cc1,-6.63
26,O=C1C(=O)N(CCO)C(c2cccc(F)c2)/C1=C(\O)c1ccc(Cl)cc1 (configuration not stated),0.663

row,SMILES,inhibition [%]
1,O=C(COC(=O)CCCN1C(=O)c2cccc3cccc(c23)C1=O)Nc1cccc(Br)c1,5.32
2,Cc1ccc(C2=NN(CC(=O)NCc3ccccn3)C(=O)CC2)cc1,15.1
3,O=C(Nc1cccc(Cl)c1)NC1CCS(=O)(=O)C1 (configuration not stated),0.08
4,CCCCCCCCCCC[N+](C)(C)CC/C=C1/c2ccccc2Sc2ccc(Cl)cc21,0.18
5,CCCCCC[N+](C)(C)CC/C=C1/c2ccccc2Sc2ccc(Cl)cc21,-5.82
6,CCC(Sc1ccccc1C(=O)O)C(=O)O (configuration not stated),-0.12
7,O=C(O)c1ccccc1SSc1ccccc1C(=O)O,-0.72
8,CCNC1=C(Cl)C(=O)c2ccccc2C1=O,22.7
9,O=C1C(Cl)=C(Nc2ccccc2)C(=O)c2ccccc21,4.63
10,O=C(CCCN1C(=O)c2ccccc2C1=O)Nc1ccccn1,-1.86
11,CCC1(c2ccccc2)NC(=O)N(CC(=O)Nc2cc(S(=O)(=O)N3CCOCC3)ccc2OC(C)C)C1=O (configuration not stated),-0.1
12,COc1ccc(C(=O)CCC(=O)NCCc2c[nH]c3ccccc23)cc1,8.52
13,Cc1cccc(NS(=O)(=O)c2cccs2)c1,16.6
14,Cc1nc([N+](=O)[O-])c(Br)n1CC(=O)c1ccc(Br)cc1,8.26
15,Cc1nc([N+](=O)[O-])c(Br)n1CC(=O)c1ccc(F)cc1,7.24
16,Nc1cc(Nc2ccccc2)c2nonc2c1[N+](=O)[O-],-3.49
17,O=[N+]([O-])c1c(Nc2ccccc2O)cc(Cl)c2nonc12,16.1
18,O=[N+]([O-])c1c(Nc2ccc(O)cc2)cc(Cl)c2nonc12,20
19,Nc1cc(N2CCCCCC2)c2nonc2c1[N+](=O)[O-],-3.85
20,Cc1c(NC(=O)c2ccc(S(=O)(=O)N3CCOCC3)cc2)c(=O)n(-c2ccccc2)n1C,-7.51
21,OCCC1CN(Cc2cccn2-c2ccccn2)CCN1C1CCCC1 (configuration not stated),-4.15
22,COc1ccccc1C(c1nnnn1C1CCCC1)N1CCN2CCCC2C1 (configuration not stated),2.8
23,CCC1(C)Cc2c(sc3nc(SCC(=O)c4ccccc4)[nH]c(=O)c23)CO1 (configuration not stated),-14.9
24,Nc1nonc1-n1nnc(C(=O)N/N=C/c2c(Cl)cccc2Cl)c1CSC1=NCCS1,6.32
25,Nc1nonc1C(=O)N/N=C/c1ccc(Br)o1,-2.96
26,Nc1nonc1C(=O)N/N=C/c1cc2c(cc1Br)OCO2,3.06

row,SMILES,inhibition [%]
1,Nc1nonc1-n1nnc(C(=O)N/N=C/c2ccc(Br)cc2)c1CSC1=NCCS1,44.3
2,O=C(NCc1ccco1)C1CCCN(S(=O)(=O)c2ccc(Cl)cc2)C1 (configuration not stated),0.1
3,COc1ccc(-c2cccc(NC(=O)COc3ccc(Cl)cc3)c2)nn1,-8.03
4,CCCCCCCCCC[n+]1cccc(C(=O)N(CC)CC)c1,11
5,CCCCCCCC[n+]1cccc(C(=O)N(CC)CC)c1,7.46
6,CCC(=O)NC(=S)Nc1ccc(N2CCN(C(=O)c3ccc(Cl)cc3)CC2)cc1,2.66
7,CC(=O)/C=C1\SC(CC(=O)O)C(=O)N1c1ccccc1 (configuration not stated),-3.51
8,COc1ccc2nc(SCC(N)=O)cc(C)c2c1,-2.01
9,CC1CCN(CC(O)CN2c3ccccc3Sc3ccccc32)CC1 (configuration not stated),11.3
10,CN1CCCC(CN2c3ccccc3Sc3ccccc32)C1 (configuration not stated),5.69
11,Cc1c(N=Cc2cc(Br)cc(Br)c2O)cccc1C(=O)O,20.2
12,O=C(O)c1cccc(N/N=C/c2cc(Br)cc(Br)c2O)c1,-5.01
13,N#CCCn1nc(-c2ccccc2)c2ccccc2c1=O,0.37
14,Cc1ccc(N2C(=O)Nc3ccccc3C2(O)C(=O)N2CCN(c3ccccn3)CC2)cc1C (configuration not stated),1.22
15,O=C(CS(=O)(=O)c1ccccc1)NC1CCCCC1,-0.8
16,CC(CC(=O)Nc1ccccc1)NCCCN1CCCC1=O (configuration not stated),-13.5
17,COc1ccc(C(=O)Nc2ccccc2C(=O)N2CCCCC2C)cc1 (configuration not stated),-7.49
18,Cc1ccc(S(=O)(=O)N2CC(=NN=C(N)N)C2)cc1,6.04
19,NC(N)=NN=C1CCC(c2ccccc2)CC1 (configuration not stated),-4.95
20,COc1ccc(/C=N/NC(=O)c2ccc(COc3ccccc3Cl)o2)cc1,2.77
21,CC(=O)Nc1ccc(Nc2nnc(-c3ccc(C)c(S(N)(=O)=O)c3)c3ccccc23)cc1,-2.89
22,CC(C)(C)C1=CC(=O)C(N2CCOCC2)=CC1=O,-2.73
23,CC1=C(C)C(=O)C(N2CCOCC2)=CC1=O,-8.01
24,CC(NC(=O)COc1ccc(Oc2ccccc2)cc1)C(=O)O (configuration not stated),-6.64
25,CC(=O)c1cccc(NC(=O)Nc2ccccc2)c1,4.67
26,O=C(NC(c1ccc(Cl)cc1)c1cc(Cl)c2cccnc2c1O)c1cccnc1 (configuration not stated),6.03

row,SMILES,inhibition [%]
1,Oc1c(C(c2ccc(Cl)cc2)N2CCCC2)cc(Cl)c2cccnc12 (configuration not stated),4.49
2,CN1CCN(C(c2ccc(C(F)(F)F)cc2)c2ccc3cccnc3c2O)CC1 (configuration not stated),0.72
3,COc1ccc(C(NC(C)=O)c2cc(Cl)c3cccnc3c2O)cc1OC (configuration not stated),3
4,OCCN1CCN(C(c2cccs2)c2ccc3cccnc3c2O)CC1 (configuration not stated),-47.6
5,CCC(=O)NC(c1ccc(OC)cc1)c1cc(Cl)c2cccnc2c1O (configuration not stated),2.08
6,CN1CCN(C(c2cccnc2)c2ccc3cccnc3c2O)CC1 (configuration not stated),-7.68
7,CCOC(=O)N1CCN(S(=O)(=O)c2cccc3cccnc23)CC1,-11
8,CCC(c1nnnn1C(C)(C)CC)N(CCCN1CCOCC1)Cc1cc2cccc(C)c2[nH]c1=O (configuration not stated),1.45
9,CCn1nc(C)c(/C=N/NC(=O)Cn2nc(C)cc2C)c1C,-4.2
10,CCCCNC(=O)c1cc(-c2ccc(OC)c(OC)c2)on1,3.01
11,Cc1c(C#N)c(N)nc2c3c(sc12)NC(=O)CC3c1ccccc1 (configuration not stated),-5.65
12,COc1cccc(NC(=O)c2cc([N+](=O)[O-])ccc2NCc2cccnc2)c1,-4.37
13,CCOC(=O)c1cn(CC(=O)Nc2cccc(F)c2)nn1,-11.4
14,O=C(Cn1c(C(=O)O)cc2ccccc21)c1ccccc1,-2.79
15,Cc1ccc(N2C(=O)N(CC(=O)N3CCOCC3)C(=O)C2C)cc1 (configuration not stated),2.04
16,COC(C(=O)Nc1ccnn1C1CCN(C(=O)c2ccc(C)cc2)CC1)c1ccccc1 (configuration not stated),5.45
17,O=S1(=O)CCOC[C@H](CC2CCCCC2)N1Cc1cccc(C(F)(F)F)c1,9.84
18,CC(=O)NC(c1ccc(C)cc1)c1cc(Cl)c2cccnc2c1O (configuration not stated),-1.88
19,Oc1c(C(c2ccccn2)N2CCC(Cc3ccccc3)CC2)cc(Cl)c2cccnc12 (configuration not stated),-3.77
20,CCOc1ccc(C(Nc2cccnc2)c2cc(Cl)c3cccnc3c2O)cc1 (configuration not stated),3.11
21,CC(=O)NC(c1ccccc1)c1cc(Cl)c2cccnc2c1O (configuration not stated),18.9
22,O=C(NC(c1ccccc1)c1cc(Cl)c2cccnc2c1O)c1cccnc1 (configuration not stated),-10.8
23,CCC(=O)NC(c1cccs1)c1cc(Cl)c2cccnc2c1O (configuration not stated),14.8
24,COc1ccc(C(NC(C)=O)c2cc(Cl)c3cccnc3c2O)cc1 (configuration not stated),5.56
